Out of some 5,500 compounds screened, about 2,000 (36%) were called active. Inconclusive results (about 18%) are left out. Cut-off read from the data, not from the text of the source: active = normalized growth mostly below about 0.91 (no sharp cut-off); inconclusive = no clear call, values can overlap the other calls; inactive = mostly above about 0.92. The list shows a part of the results.
Test: chemical genetic growth profiling, strain panel (AID 1159580);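 note: tested at 20 µM; growth read once vehicle control cultures reached saturation at 30 °C; 1 = growth at the plate median or of vehicle wells; lower values mean less growth of the strain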
Settings: growth OD
[1] = S. cerevisiae deletion strains, locus YDL101C, strain DUN1, active compounds read low
[2] = S. cerevisiae deletion strains, locus YHR030C, strain SLT2, active compounds read low

Measured: normalized growth

C/C(=N/NC(=S)Nc1ccc(C(C)C)cc1)c1ccco1
inactive: [1] 0.905 | S. cerevisiae deletion strains, locus YDR150W, strain NUM1, active compounds read low 0.805 | S. cerevisiae deletion strains, locus YJR043C, strain POL32, active compounds read low 0.937 | S. cerevisiae deletion strains, locus YLR058C, strain SHM2 (second series), active compounds read low 0.967 | S. cerevisiae deletion strains, locus YNL322C, strain KRE1, active compounds read low 0.991 | S. cerevisiae deletion strains, locus YPL055C, strain LGE1, active compounds read low 0.847
active: S. cerevisiae deletion strains, locus YAL013W, strain DEP1, active compounds read low 0.906 | S. cerevisiae deletion strains, locus YBR229C, strain ROT2, active compounds read low 0.859 | S. cerevisiae deletion strains, locus YCL061C, strain MRC1, active compounds read low 0.909 | S. cerevisiae deletion strains, locus YDL134C, strain PPH21, active compounds read low 0.629 | S. cerevisiae deletion strains, locus YEL061C, strain CIN8, active compounds read low 0.433 | S. cerevisiae deletion strains, locus YGR078C, strain PAC10, active compounds read low 0.864 | [2] 0.242 | S. cerevisiae deletion strains, locus YHR087W, strain rtc3, active compounds read low 0.817 | S. cerevisiae deletion strains, locus YJL187C, strain SWE1, active compounds read low 0.866 | S. cerevisiae deletion strains, locus YJR075W, strain HOC1, active compounds read low 0.879 | S. cerevisiae deletion strains, locus YKL190W, strain CNB1, active compounds read low 0.583 | S. cerevisiae deletion strains, locus YLR039C, strain RIC1, active compounds read low 0.487 | S. cerevisiae deletion strains, locus YLR085C, strain ARP6, active compounds read low 0.158 | S. cerevisiae deletion strains, locus YLR262C, strain YPT6, active compounds read low 0.617 | S. cerevisiae deletion strains, locus YML094W, strain GIM5, active compounds read low 0.687 | S. cerevisiae deletion strains, locus YMR219W, strain ESC1, active compounds read low 0.93 | S. cerevisiae deletion strains, locus YMR263W, strain SAP30, active compounds read low 0.892 | S. cerevisiae deletion strains, locus YMR307W, strain GAS1, active compounds read low 0.376 | S. cerevisiae deletion strains, locus YNL153C, strain GIM3, active compounds read low 0.875 | S. cerevisiae deletion strains, locus YNL298W, strain CLA4 (second series), active compounds read low 0.437 | S. cerevisiae deletion strains, locus YNR030W, strain Alg12, active compounds read low 0.609 | S. cerevisiae deletion strains, locus YOL006C, strain TOP1, active compounds read low 0.17 | S. cerevisiae deletion strains, locus YPL241C, strain CIN2, active compounds read low 0.516 | S. cerevisiae deletion strains, locus YPR135W, strain CTF4, active compounds read low 0.398 | S. cerevisiae strains, strain wild type, active compounds read low 0.741

O/N=C(/c1ccc(Cl)cc1)c1cc2ccccc2o1
active: [2] 0.526 | S. cerevisiae deletion strains, locus YJL095W, strain BCK1, active compounds read low 0.403 | S. cerevisiae deletion strains, locus YKL203C, strain TOR2, active compounds read low 0.622 | S. cerevisiae deletion strains, locus YLR403W, strain SFP1, active compounds read low 0.614
inactive: S. cerevisiae deletion strains, locus YAR019C, strain CDC15, active compounds read low 0.936 | S. cerevisiae deletion strains, locus YBL105C, strain PKC1, active compounds read low 0.946 | S. cerevisiae deletion strains, locus YBR135W, strain CKS1, active compounds read low 0.939 | S. cerevisiae deletion strains, locus YBR136W, strain MEC1, active compounds read low 0.945 | S. cerevisiae deletion strains, locus YBR160W, strain CDC28, active compounds read low 0.957 | S. cerevisiae deletion strains, locus YDL017W, strain CDC7, active compounds read low 0.946 | S. cerevisiae deletion strains, locus YDL028C, strain MPS1, active compounds read low 0.948 | [1] 0.964 | S. cerevisiae deletion strains, locus YDL108W, strain KIN28, active compounds read low 0.943 | S. cerevisiae deletion strains, locus YDL132W, strain cdc53, active compounds read low 0.962 | S. cerevisiae deletion strains, locus YDL214C, strain PRR2, active compounds read low 0.887 | S. cerevisiae deletion strains, locus YDR052C, strain DBF4, active compounds read low 0.93 | S. cerevisiae deletion strains, locus YDR054C, strain cdc34, active compounds read low 0.947 | S. cerevisiae deletion strains, locus YDR226W, strain ADK1, active compounds read low 0.916 | S. cerevisiae deletion strains, locus YDR477W, strain SNF1, active compounds read low 0.847 | S. cerevisiae deletion strains, locus YER123W, strain YCK3, active compounds read low 0.883 | S. cerevisiae deletion strains, locus YER133W, strain GLC7, active compounds read low 0.813 | S. cerevisiae deletion strains, locus YFL009W, strain cdc4, active compounds read low 0.963 | S. cerevisiae deletion strains, locus YFL029C, strain CAK1, active compounds read low 0.94 | S. cerevisiae deletion strains, locus YFR003C, strain YPI1, active compounds read low 0.943 | S. cerevisiae deletion strains, locus YFR019W, strain FAB1, active compounds read low 0.904 | S. cerevisiae deletion strains, locus YFR028C, strain CDC14, active compounds read low 0.956 | S. cerevisiae deletion strains, locus YGR040W, strain KSS1, active compounds read low 0.852 | S. cerevisiae deletion strains, locus YGR052W, strain FMP48, active compounds read low 0.789 | S. cerevisiae deletion strains, locus YGR092W, strain DBF2, active compounds read low 0.748 | S. cerevisiae deletion strains, locus YHR079C, strain IRE1, active compounds read low 0.851 | S. cerevisiae deletion strains, locus YHR082C, strain KSP1, active compounds read low 0.877 | S. cerevisiae deletion strains, locus YHR205W, strain SCH9, active compounds read low 0.675 | S. cerevisiae deletion strains, locus YIL147C, strain SLN1, active compounds read low 0.943 | S. cerevisiae deletion strains, locus YJL128C, strain PBS2, active compounds read low 0.893 | S. cerevisiae deletion strains, locus YJL157C, strain FAR1, active compounds read low 0.872 | S. cerevisiae deletion strains, locus YJR016C, strain ILV3, active compounds read low 0.941 | S. cerevisiae deletion strains, locus YJR066W, strain TOR1 (second series), active compounds read low 0.848 | S. cerevisiae deletion strains, locus YJR066W, strain TOR1, active compounds read low 0.797 | S. cerevisiae deletion strains, locus YKL048C, strain ELM1, active compounds read low 0.923 | S. cerevisiae deletion strains, locus YKL067W, strain YNK1, active compounds read low 0.893 | S. cerevisiae deletion strains, locus YKL101W, strain HSL1, active compounds read low 0.916 | S. cerevisiae deletion strains, locus YKL193C, strain SDS22, active compounds read low 0.93 | S. cerevisiae deletion strains, locus YLR113W, strain HOG1, active compounds read low 0.915 | S. cerevisiae deletion strains, locus YLR133W, strain CKI1, active compounds read low 0.863 | S. cerevisiae deletion strains, locus YML070W, strain DAK1, active compounds read low 0.868 | S. cerevisiae deletion strains, locus YMR001C, strain CDC5, active compounds read low 0.936 | S. cerevisiae deletion strains, locus YMR205C, strain PFK2 (second series), active compounds read low 0.862 | S. cerevisiae deletion strains, locus YMR277W, strain FCP1, active compounds read low 0.933 | S. cerevisiae deletion strains, locus YNL006W, strain LST8, active compounds read low 0.945 | S. cerevisiae deletion strains, locus YNL020C, strain ARK1, active compounds read low 0.82 | S. cerevisiae deletion strains, locus YNL161W, strain CBK1, active compounds read low 0.942 | S. cerevisiae deletion strains, locus YNL183C, strain NPR1, active compounds read low 0.784 | S. cerevisiae deletion strains, locus YNL207W, strain RIO2, active compounds read low 0.935 | S. cerevisiae deletion strains, locus YNL222W, strain SSU72, active compounds read low 0.947 | S. cerevisiae deletion strains, locus YNL307C, strain MCK1 (second series), active compounds read low 0.902 | S. cerevisiae deletion strains, locus YOL078W, strain AVO1, active compounds read low 0.937 | S. cerevisiae deletion strains, locus YOL136C, strain PFK27, active compounds read low 0.865 | S. cerevisiae deletion strains, locus YOR061W, strain CKA2, active compounds read low 0.87 | S. cerevisiae deletion strains, locus YOR119C, strain RIO1, active compounds read low 0.848 | S. cerevisiae deletion strains, locus YOR231W, strain MKK1, active compounds read low 0.964 | S. cerevisiae deletion strains, locus YOR329C, strain SCD5, active compounds read low 0.946 | S. cerevisiae deletion strains, locus YPL031C, strain PHO85, active compounds read low 0.84 | S. cerevisiae deletion strains, locus YPL153C, strain RAD53, active compounds read low 0.841 | S. cerevisiae deletion strains, locus YPL204W, strain HRR25, active compounds read low 0.807 | S. cerevisiae deletion strains, locus YPL209C, strain IPL1, active compounds read low 0.941 | S. cerevisiae deletion strains, locus YPL256C, strain CLN2, active compounds read low 0.917 | S. cerevisiae deletion strains, locus YPR025C, strain CCL1, active compounds read low 0.948 | S. cerevisiae deletion strains, locus YPR106W, strain ISR1, active compounds read low 0.946 | S. cerevisiae deletion strains, locus YPR111W, strain DBF20, active compounds read low 0.951 | S. cerevisiae deletion strains, strain NNK1, active compounds read low 0.946 | S. cerevisiae deletion strains, strain TSCII, active compounds read low 0.939

Reference: PubChem BioAssay AID1159580 (chemical genetic matrix, 2015)
